From the supplement of paper PMC11732987, “Enantioselective OTUD7B fragment discovery through chemoproteomics screening and high-throughput optimisation” (Communications Chemistry, 2025)

Assays:
Experiment in all cases: log2 ratio of Biotin-Ahx-Ub-VS probe labelling (compound/DMSO); higher = less target engagement, active = hit call of the paper (q ≤ 0.05, log2 ratio ≤ -1)
Settings in all cases: treatment time: 3 h
[1] = compound: CCC1N(CCc2sccc12)C(=O)CCl
Procedure, shortened: (§1)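 HEK293T lysate (495 µg per sample, in Tris/CHAPS/IGEPAL buffer with protease inhibitors) was exposed in triplicate to compound at 50 or 200 µM, or to DMSO, for 3 h, then to Biotin-Ahx-Ub-VS (0.5 µM final) for 1 h. The labelled DUBs were enriched on NeutrAvidin, digested with LysC and trypsin, and analysed by diaPASEF LC-MS/MS. Average base-two log ratios of compound over DMSO came from median-normalised label-free quantities by unpaired t-test. Only proteins with at least 2 unique peptides were used.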

[2] = compound: CN1c2ccccc2C(CS1(=O)=O)NC(=O)CCl
Procedure, shortened: as §1

[3] = compound: Cl.ClCC(=O)N1CCc2ncncc2C1
Procedure, shortened: as §1

[4] = compound: Cl.Cn1ncc2C(CCCc12)NC(=O)CCl
Procedure, shortened: as §1

[5] = compound: ClCC(=O)NC1CCOc2ccccc12
Procedure, shortened: as §1

[6] = compound: ClCC(=O)NC1CCCc2ccccc12
Procedure, shortened: (§2)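 Spectronaut label-free, global-median-normalised protein quantities underlie these values, which are average ratios of compound to vehicle from an unpaired t-test. They are reported as log2 and include only proteins identified by two or more unique peptides. Samples of HEK293T lysate (495 µg) were treated in triplicate with a compound concentration series or vehicle for 3 h, then labelled with Biotin-Ahx-Ub-VS at 0.5 µM final for 1 h before NeutrAvidin enrichment, LysC and trypsin digestion, and diaPASEF LC-MS/MS.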

[7] = compound: ClCC(=O)N[C@@H]1CCCc2ccccc12
Procedure, shortened: as §2

[8] = compound: ClCC(=O)N[C@H]1CCCc2ccccc12
Procedure, shortened: as §2

[9] = compound: CCC1N(CCc2cc(OC)c(Cl)cc12)C(=O)CCl
Procedure, shortened: as §1

[10] = compound: CCCC1N(CCc2cc(OC)c(OC)cc12)C(=O)CCl
Procedure, shortened: as §1

Measured: log2 ratio of Biotin-Ahx-Ub-VS probe labelling

UCHL1 (UniProt P09936)
UniProt P09936, sequence (P09936 whole entry, looked up): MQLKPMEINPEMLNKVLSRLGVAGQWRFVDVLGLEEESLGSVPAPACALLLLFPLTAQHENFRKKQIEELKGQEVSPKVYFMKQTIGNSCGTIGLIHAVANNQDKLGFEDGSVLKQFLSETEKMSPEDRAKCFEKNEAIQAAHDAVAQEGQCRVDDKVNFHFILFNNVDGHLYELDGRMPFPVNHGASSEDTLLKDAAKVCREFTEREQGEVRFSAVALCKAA
inactive: [1]; compound concentration: 50uM -0.0927 | [1]; compound concentration: 200uM 0.068 | [2]; compound concentration: 50uM -0.207 | [2]; compound concentration: 200uM -0.242 | [3]; compound concentration: 50uM -0.16 | [3]; compound concentration: 200uM -0.504 | [4]; compound concentration: 50uM -0.114 | [4]; compound concentration: 200uM 0.145 | [5]; compound concentration: 50uM 0.105 | [5]; compound concentration: 200uM 0.0647 | [6]; compound concentration: 0.78uM -0.218 | [6]; compound concentration: 1.56uM -0.0576 | [6]; compound concentration: 3.13uM -0.283 | [6]; compound concentration: 6.25uM -0.158 | [6]; compound concentration: 12.5uM -0.19 | [6]; compound concentration: 25uM -0.341 | [6]; compound concentration: 50uM -0.22 | [6]; compound concentration: 100uM -0.163 | [6]; compound concentration: 200uM -0.254 | [7]; compound concentration: 0.78uM -0.29 | [7]; compound concentration: 1.56uM -0.214 | [7]; compound concentration: 3.13uM -0.161 | [7]; compound concentration: 6.25uM -0.154 | [7]; compound concentration: 12.5uM -0.211 | [7]; compound concentration: 25uM -0.116 | [7]; compound concentration: 50uM -0.259 | [7]; compound concentration: 100uM -0.155 | [7]; compound concentration: 200uM -0.0847 | [8]; compound concentration: 0.78uM -0.211 | [8]; compound concentration: 1.56uM -0.304 | [8]; compound concentration: 3.13uM -0.239 | [8]; compound concentration: 6.25uM -0.187 | [8]; compound concentration: 12.5uM -0.239 | [8]; compound concentration: 25uM -0.196 | [8]; compound concentration: 50uM -0.16 | [8]; compound concentration: 100uM -0.204 | [8]; compound concentration: 200uM -0.267 | [9]; compound concentration: 50uM 0.0838 | [9]; compound concentration: 200uM 0.00983 | [10]; compound concentration: 50uM -0.262 | [10]; compound concentration: 200uM -0.45

OTUD7B (UniProt Q6GQQ9)
UniProt Q6GQQ9, sequence (Q6GQQ9 whole entry): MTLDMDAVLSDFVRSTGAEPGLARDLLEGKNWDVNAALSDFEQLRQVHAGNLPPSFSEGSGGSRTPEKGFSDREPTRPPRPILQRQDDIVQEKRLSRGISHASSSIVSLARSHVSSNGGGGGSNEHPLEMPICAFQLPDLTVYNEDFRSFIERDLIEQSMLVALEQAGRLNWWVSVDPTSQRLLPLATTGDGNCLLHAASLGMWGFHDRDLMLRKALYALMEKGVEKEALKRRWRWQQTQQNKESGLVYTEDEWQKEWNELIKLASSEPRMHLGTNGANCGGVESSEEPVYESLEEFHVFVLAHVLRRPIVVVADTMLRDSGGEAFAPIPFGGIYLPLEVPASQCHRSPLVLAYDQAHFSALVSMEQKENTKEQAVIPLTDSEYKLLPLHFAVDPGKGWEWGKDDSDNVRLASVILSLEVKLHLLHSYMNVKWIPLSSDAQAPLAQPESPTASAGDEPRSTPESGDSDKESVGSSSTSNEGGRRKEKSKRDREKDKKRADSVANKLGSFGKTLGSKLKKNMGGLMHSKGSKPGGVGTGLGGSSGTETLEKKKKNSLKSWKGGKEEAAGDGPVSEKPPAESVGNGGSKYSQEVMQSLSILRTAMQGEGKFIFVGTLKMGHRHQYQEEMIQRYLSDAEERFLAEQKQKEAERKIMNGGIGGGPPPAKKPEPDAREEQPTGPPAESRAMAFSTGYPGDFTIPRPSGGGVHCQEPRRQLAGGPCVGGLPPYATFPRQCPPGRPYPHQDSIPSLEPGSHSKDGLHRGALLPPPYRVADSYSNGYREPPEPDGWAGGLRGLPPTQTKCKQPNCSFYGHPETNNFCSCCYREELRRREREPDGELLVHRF
inactive: [1]; compound concentration: 50uM -0.4 | [1]; compound concentration: 200uM -0.926 | [3]; compound concentration: 50uM -0.537 | [6]; compound concentration: 0.78uM -0.175 | [6]; compound concentration: 1.56uM -0.207 | [6]; compound concentration: 3.13uM -0.537 | [6]; compound concentration: 6.25uM -0.893 | [7]; compound concentration: 0.78uM -0.133 | [7]; compound concentration: 1.56uM -0.0966 | [7]; compound concentration: 3.13uM -0.116 | [7]; compound concentration: 6.25uM -0.27 | [7]; compound concentration: 12.5uM -0.226 | [7]; compound concentration: 25uM -0.495 | [8]; compound concentration: 0.78uM -0.224 | [8]; compound concentration: 1.56uM -0.562 | [8]; compound concentration: 3.13uM -0.851 | [9]; compound concentration: 50uM -0.0276 | [9]; compound concentration: 200uM -0.501 | [10]; compound concentration: 50uM -0.433 | [10]; compound concentration: 200uM -0.824
active: [2]; compound concentration: 50uM -1.97 | [2]; compound concentration: 200uM -4.51 | [3]; compound concentration: 200uM -1.65 | [4]; compound concentration: 50uM -4.9 | [4]; compound concentration: 200uM -5.48 | [5]; compound concentration: 50uM -2.66 | [5]; compound concentration: 200uM -4.52 | [6]; compound concentration: 12.5uM -1.66 | [6]; compound concentration: 25uM -2.4 | [6]; compound concentration: 50uM -3.12 | [6]; compound concentration: 100uM -3.17 | [6]; compound concentration: 200uM -3.5 | [7]; compound concentration: 50uM -1.03 | [7]; compound concentration: 100uM -1.55 | [7]; compound concentration: 200uM -2.65 | [8]; compound concentration: 6.25uM -1.39 | [8]; compound concentration: 12.5uM -2.2 | [8]; compound concentration: 25uM -3.03 | [8]; compound concentration: 50uM -3.18 | [8]; compound concentration: 100uM -3.43 | [8]; compound concentration: 200uM -3.45

USP15 (UniProt Q9Y4E8)
UniProt Q9Y4E8, sequence (Q9Y4E8 whole entry): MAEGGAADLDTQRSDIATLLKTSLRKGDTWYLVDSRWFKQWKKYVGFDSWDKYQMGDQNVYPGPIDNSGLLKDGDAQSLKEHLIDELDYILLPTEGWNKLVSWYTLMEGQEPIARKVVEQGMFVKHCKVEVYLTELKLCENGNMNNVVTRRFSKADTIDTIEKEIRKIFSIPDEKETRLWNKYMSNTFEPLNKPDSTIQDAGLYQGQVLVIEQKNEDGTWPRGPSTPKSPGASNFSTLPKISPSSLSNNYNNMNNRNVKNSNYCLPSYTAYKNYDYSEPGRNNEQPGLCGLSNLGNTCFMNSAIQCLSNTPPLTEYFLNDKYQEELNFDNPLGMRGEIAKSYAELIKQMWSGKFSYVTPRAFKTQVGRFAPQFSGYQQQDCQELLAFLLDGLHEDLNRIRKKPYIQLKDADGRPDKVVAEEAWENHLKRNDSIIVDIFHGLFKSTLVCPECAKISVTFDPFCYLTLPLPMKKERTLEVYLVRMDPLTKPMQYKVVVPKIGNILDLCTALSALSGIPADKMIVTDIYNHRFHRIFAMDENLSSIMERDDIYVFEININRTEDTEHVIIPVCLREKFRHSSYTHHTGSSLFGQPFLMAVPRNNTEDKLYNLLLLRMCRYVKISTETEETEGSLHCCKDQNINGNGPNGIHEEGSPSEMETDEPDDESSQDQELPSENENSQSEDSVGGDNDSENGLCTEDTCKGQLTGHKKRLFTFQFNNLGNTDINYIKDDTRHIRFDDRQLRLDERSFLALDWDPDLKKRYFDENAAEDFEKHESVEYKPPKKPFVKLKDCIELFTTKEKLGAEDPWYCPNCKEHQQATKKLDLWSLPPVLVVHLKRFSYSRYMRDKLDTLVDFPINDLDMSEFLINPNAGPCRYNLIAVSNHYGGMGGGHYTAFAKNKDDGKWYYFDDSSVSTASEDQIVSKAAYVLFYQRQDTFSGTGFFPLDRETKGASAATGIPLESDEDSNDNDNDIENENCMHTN
active: [10]; compound concentration: 200uM -1.38
inactive: [1]; compound concentration: 50uM -0.208 | [1]; compound concentration: 200uM -0.456 | [2]; compound concentration: 50uM -0.352 | [2]; compound concentration: 200uM -0.178 | [3]; compound concentration: 50uM -0.273 | [3]; compound concentration: 200uM -0.899 | [4]; compound concentration: 50uM 0.0231 | [4]; compound concentration: 200uM 0.118 | [5]; compound concentration: 50uM -0.104 | [5]; compound concentration: 200uM -0.0799 | [6]; compound concentration: 0.78uM -0.111 | [6]; compound concentration: 1.56uM 0.00504 | [6]; compound concentration: 3.13uM -0.0668 | [6]; compound concentration: 6.25uM 0.00578 | [6]; compound concentration: 12.5uM 0.00284 | [6]; compound concentration: 25uM -0.194 | [6]; compound concentration: 50uM -0.0476 | [6]; compound concentration: 100uM -0.0886 | [6]; compound concentration: 200uM -0.0894 | [7]; compound concentration: 0.78uM -0.15 | [7]; compound concentration: 1.56uM -0.0871 | [7]; compound concentration: 3.13uM -0.0689 | [7]; compound concentration: 6.25uM -0.0495 | [7]; compound concentration: 12.5uM -0.0456 | [7]; compound concentration: 25uM -0.00914 | [7]; compound concentration: 50uM -0.0377 | [7]; compound concentration: 100uM -0.0901 | [7]; compound concentration: 200uM -0.162 | [8]; compound concentration: 0.78uM -0.089 | [8]; compound concentration: 1.56uM -0.101 | [8]; compound concentration: 3.13uM -0.0661 | [8]; compound concentration: 6.25uM 0.0971 | [8]; compound concentration: 12.5uM -0.119 | [8]; compound concentration: 25uM -0.0896 | [8]; compound concentration: 50uM -0.0399 | [8]; compound concentration: 100uM -0.0575 | [8]; compound concentration: 200uM -0.135 | [9]; compound concentration: 50uM -0.143 | [9]; compound concentration: 200uM -0.873 | [10]; compound concentration: 50uM -0.696
